Results published in ChEMBL document CHEMBL3988442, “University of Dundee, Small-Polar-MMV Screening Library” (2021).
In all, about 69,000 compounds went through this assay and about 1,000 (1.4%) showed an effect of 50% or more. The sample holds strong results, similar compounds and a random draw of the others, so the mix is not that of the screen.

Tested on: Leishmania donovani
Assay: Leishmania intramacrophage assay
Format: functional, organism-based
Set-up: scale not given: in the data most compounds retested in dose-response had high values

SMILES: CCc1c(C)nc(C)nc1N1C[C@@H](CN(C)C)[C@@H](CO)C1
- Percent Effect (30.3 µM, […]): 54.47%

SMILES: CCc1c(C)nc(C)nc1N1C[C@@H](CN(CC)CCO)[C@@H](CO)C1
- Percent Effect (30.3 µM, […]): -0.6836%

SMILES: CCc1c(C)nc(C)nc1N1C[C@@H](CN(C)CCN(C)C)[C@@H](CO)C1
- Percent Effect (30.3 µM, […]): 30.66%

SMILES: Cn1ccnc1CN1C[C@@H](CN2CCCC2)[C@@H](CO)C1
- Percent Effect (30.3 µM, […]): 30.27%

SMILES: CCN1CC[C@]2(CN(Cc3nccs3)C[C@H]2c2ccccc2)C1=O.O=C(O)C(F)(F)F
- Percent Effect (30.3 µM, […]): 23.61%

SMILES: COc1ccc(-c2n[nH]c(C)c2CC(=O)NCCN2CCOCC2)cc1
- Percent Effect (30.3 µM, […]): -10.63%

SMILES: Cc1noc(C)c1CS(=O)(=O)C(C)C(=O)N(C)c1ccccc1 (stereo not given)
- Percent Effect (30.3 µM, […]): 39.61%

SMILES: Cc1cc(CS(=O)(=O)C(C)C(=O)N(C)c2ccccc2)on1 (stereo not given)
- Percent Effect (30.3 µM, […]): 59.375%

SMILES: Cc1noc(CS(=O)(=O)C(C)C(=O)N(C)c2ccccc2)n1 (stereo not given)
- Percent Effect (30.3 µM, […]): 12.83%

SMILES: Cc1cc(C)n(CC2CN(Cc3cc(C)on3)CCO2)n1 (stereo not given)
- Percent Effect (30 µM): 28.82%

SMILES: O=C(CN1CCOCS1(=O)=O)NCc1ccccc1
- Percent Effect (30.3 µM, […]): -15.82%

SMILES: COC1COC2(CCN(Cc3ccc4c(c3)OCO4)CC2)C1.O=C(O)C(F)(F)F (stereo not given)
- Percent Effect (30.3 µM, […]): 2.758%

SMILES: CC(C)n1c(C2CCCN(CC(N)=O)C2)nc2ccccc21 (stereo not given)
- Percent Effect (30.3 µM, […]): 0.009374%

SMILES: CC(C)OCCCN1CCCC(c2nc3ccccc3n2C(C)C)C1 (stereo not given)
- Percent Effect (30 µM, 30.03 µM): 51.41%

SMILES: CC(C)n1c(C2CCCN(CCS(C)(=O)=O)C2)nc2ccccc21 (stereo not given)
- Percent Effect (30 µM, 30.03 µM): 13.25%

SMILES: CC(C)c1noc(OCc2cccc(C#N)c2)n1
- Percent Effect (30.3 µM, […]): 36.94%

SMILES: CN1CCN(Cc2noc(-c3cc(-c4ccccc4F)n[nH]3)n2)CC1
- Percent Effect (30.3 µM, […]): -14.35%

SMILES: c1cc2c(cc1-n1nc(C3CC3)nc1-c1csnn1)OCCO2
- Percent Effect (30.3 µM, […]): -0.4467%

SMILES: CC(CNC(=O)c1c[nH]nn1)Oc1ccc(Cl)cc1 (stereo not given)
- Percent Effect (30.3 µM, […]): -48.71%

SMILES: Clc1cccc(C2CCN(c3ncnc4c3CCNC4)C2)c1 (stereo not given)
- Percent Effect (30.3 µM, […]): 76.01%

SMILES: c1ccc2c(c1)CN(c1ncnc3c1CCNC3)CCO2
- Percent Effect (30.3 µM, […]): 24.34%

SMILES: c1ccc(C2CCCN(c3ncnc4c3CCNC4)CC2)cc1 (stereo not given)
- Percent Effect (30.3 µM, […]): 74.19%

SMILES: c1ccc(C2CCN(c3ncnc4c3CCNC4)CC2)cc1
- Percent Effect (30.3 µM, […]): 29.27%

SMILES: c1cc(C2CCN(c3ncnc4c3CCNCC4)CC2)ccn1
- Percent Effect (30.3 µM, […]): 3.191%

SMILES: c1ccn2c(C3CCCN(c4ncnc5c4CCNC5)C3)nnc2c1 (stereo not given)
- Percent Effect (30.3 µM, […]): -1.091%

SMILES: N#Cc1cc(C(F)(F)F)ccc1NCC1CCS(=O)(=O)CC1
- Percent Effect (30.3 µM, […]): 3.711%

SMILES: O=C(c1cc[nH]n1)N1CCC(c2cc(Nc3ccccn3)n[nH]2)CC1
- Percent Effect (30.3 µM, […]): 6.823%

SMILES: Cc1ccc(NC2CCN(C(=O)c3cccc4[nH]ncc34)CC2)nn1
- Percent Effect (30.3 µM, […]): 16.62%

SMILES: Cc1ccccc1C(C)CC(=O)N1CC[C@H](O)C1 (stereo not given in full)
- Percent Effect (30.3 µM, […]): 50.74%

SMILES: Cc1cc(CCC(=O)N2CC[C@H](O)C2)ccc1Br
- Percent Effect (30.3 µM, […]): -18.41%

SMILES: COc1ccccc1C(C)CC(=O)N1CC[C@H](O)C1 (stereo not given in full)
- Percent Effect (30.3 µM, […]): 5.433%

SMILES: COCCNc1ccccc1CNC(=O)NCc1cnc(C)s1
- Percent Effect (30.3 µM, […]): 19.41%

SMILES: c1cnn(CC2CCCN2Cc2nc(-c3ccoc3)no2)c1 (stereo not given)
- Percent Effect (30 µM, 30.03 µM): -37.38%

SMILES: Cn1nc(C(=O)NCc2ccccc2C(F)(F)F)c2c1CCS(=O)(=O)C2
- Percent Effect (30.3 µM, […]): 36.38%

SMILES: CCN1CC2(CCCCN2C(=O)c2ccsc2)CC1=O (stereo not given)
- Percent Effect (30.3 µM, […]): 22.42%

SMILES: C=C1C(C)(C)[C@H]2CC[C@]1(C(=O)N1CCC(Cn3cc(CO)nn3)CC1)C2
- Percent Effect (30.3 µM, […]): -11.33%

SMILES: Cc1nc(CN2CCC23CCN(Cc2ccco2)CC3)cs1
- Percent Effect (30.3 µM, […]): 53.61%

SMILES: Cc1nc(CN2CCN(C(=O)CCc3ccco3)CC2)cs1
- Percent Effect (30 µM): 15.52%

SMILES: Cc1nc(CN2CCC3(C2)CN(C(=O)c2ccc[nH]2)C3)cs1
- Percent Effect (30.3 µM, […]): 35.81%

SMILES: Cc1nc(CN2CCC3(C2)CN(Cc2ccco2)C3)cs1
- Percent Effect (30.3 µM, […]): 58.57%

SMILES: Cc1nc(CN2C(=O)CCC23CCN(Cc2ccoc2)CC3)cs1.O=C(O)C(F)(F)F.O=C(O)C(F)(F)F
- Percent Effect (30.3 µM, […]): 9.105%

SMILES: Cc1nc(CN2CCC23CCN(Cc2ccoc2)CC3)cs1
- Percent Effect (30.3 µM, […]): 63.43%

SMILES: Cc1nc(CN2CCC3(CCCN(Cc4ccoc4)C3)C2=O)cs1.O=C(O)C(F)(F)F.O=C(O)C(F)(F)F (stereo not given)
- Percent Effect (30.3 µM, […]): 15.73%

SMILES: Cc1nc(CN2C(=O)CCC23CCN(Cc2ccco2)CC3)cs1
- Percent Effect (30.3 µM, […]): 23.38%

SMILES: Cc1nc(CN2CCC23CCN(C(=O)c2ccco2)CC3)cs1
- Percent Effect (30.3 µM, […]): 26.24%

SMILES: CCCc1nc(CN(CC)C(=O)c2ccc3ncsc3c2)no1
- Percent Effect (30.3 µM, […]): -29.17%

SMILES: COc1ccc(-c2nccn2CC(O)CN2CCCC2)c(F)c1 (stereo not given)
- Percent Effect (30.3 µM, […]): 5.05%

SMILES: COc1ccc2cnn(CC(=O)NC3CCCCC3)c(=O)c2c1OC
- Percent Effect (30.3 µM, […]): 14.43%

SMILES: CNS(=O)(=O)CCn1cc(-c2ccc(OC)c(OC)c2)nn1
- Percent Effect (30.3 µM, […]): 27.44%

SMILES: CCn1cc2c(n1)C(COC)CN(C(=O)COc1ccccc1C)C2 (stereo not given)
- Percent Effect (30 µM, 30.03 µM): -0.4533%

SMILES: CC(C)c1ncncc1C(=O)N1CCN(Cc2ccccn2)CC1
- Percent Effect (30 µM): 24.52%

SMILES: NC(=O)c1cccc(OCC(=O)NS(=O)(=O)c2ccc3c(c2)CCC3)c1
- Percent Effect (30 µM): 8.199%

SMILES: Cc1nn(C)c(N2CCOCC2)c1CNC1COc2ccccc2C1 (stereo not given)
- Percent Effect (30 µM): 6.69%

SMILES: CC(=O)NCCCc1ncnn1-c1cccc(Cl)c1
- Percent Effect (30.3 µM, […]): -4.184%

SMILES: O=C(NCC(=O)N1CCCc2ccccc21)c1c(O)cc(F)cc1F
- Percent Effect (30 µM): 16.08%

SMILES: O=C(NCCC(=O)N1CCCc2ccccc21)c1c(O)cc(F)cc1F
- Percent Effect (30 µM, 30.03 µM): 50.32%

SMILES: O=C(NCCC(=O)N1CCCc2ccccc21)c1c(F)cccc1F
- Percent Effect (30 µM): 15.29%

SMILES: Cc1ccc(CN2C[C@@H]3[C@@H](C(=O)NCC(C)C)CCS(=O)(=O)[C@@H]3C2)cc1.O=C(O)C(F)(F)F
- Percent Effect (30.3 µM, […]): -6.029%

SMILES: CCc1nnc(SCC(=O)Nc2cc(C(C)(C)C)nn2C)[nH]1
- Percent Effect (30.3 µM, […]): 21.82%

SMILES: CCc1cc(NC2CCS(=O)(=O)CC2)nc(N2CCCCC2)n1
- Percent Effect (30.3 µM, […]): -6.887%

SMILES: CCc1cc(NCC(N)=O)nc(N2CCCCC2)n1
- Percent Effect (30.3 µM, […]): 21.93%

SMILES: CCc1cc(NC2CCN(CC(N)=O)CC2)nc(N2CCCCC2)n1
- Percent Effect (30.3 µM, […]): 55.44%

SMILES: COC(=O)c1sccc1CN1CCN(C(=O)c2ccc(C)o2)CC1
- Percent Effect (30.3 µM, […]): 23.22%

SMILES: CCc1ccsc1C(=O)N1CCS(=O)(=O)CC1
- Percent Effect (30.3 µM, […]): 9.315%

SMILES: CCc1ccsc1C(=O)N1CCN(C(=O)c2ccc(C)o2)CC1
- Percent Effect (30.3 µM, […]): 56.23%
